# Screens (PubChem BioAssay)
# EWS-Fli block: EWS/Fli-driven NR0B1 reporter inhibitors, primary screen, A673 cells, NR0B1 luciferase, luminescence, MLPCN library. viability-normalised. inhibition, % at 12.6 µM. actives 0.67% (n = 350,000);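 active = mean inhibition of at least 50% after viability correction, with every replicate also passing that limit; inconclusive = mean reaches 50% but only one of two replicates passes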;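 also: firefly luciferase signal divided by Alamar Blue viability fluorescence both relative to DMSO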
# LGR2 inh: inhibitors of bursicon-induced LGR2 CRE-luciferase signal, primary screen, cell-based, HEK293, CRE-luciferase reporter, bursicon stimulation. Drosophila bursicon receptor LGR2 (rickets). actives 0.35% (n = 380,000). inhibition, % at 9.99 µM. bursicon-stimulated, 4 h. AID 720647, 2013;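 active = drop in luminescence signal, shown as inhibition above about 50% in the replicate tests, limit read from the data, passing the limit was not always enough; inconclusive = probably only some replicates passing the limit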;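 also: agonist challenge used bursicon conditioned medium at about half maximal strength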
# PAX8 inh HTS: inhibitors of PAX8-driven TPO luciferase reporter, primary screen, RMG-I cells, single concentration | AID 652154, 2013 | inhibition, % at 12.6 µM | actives 1.2% (n = 360,000) | SteadyGlo, 24 h;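 active = mean replicate inhibition at least 60% with every replicate also reaching 60%; inconclusive = only one of the two criteria is met; inactive = mean below 60% and not all replicates reaching 60%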;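 also: luciferase light reporting Pax8 driven TPO promoter activity; plate controls were median of neutral control wells for no effect and mitoxantrone controls for full effect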
# rRNA inh HTS: reduced GFP signal of wild-type E. coli, primary screen, bacterial rRNA inhibitor project, GFP/RFP fluorescence, OD600, single point; E. coli WT GFP vs humanized-ribosome RFP mutants, 24 h; hits give low values; DMSO median 0, no signal -100; GFP signal change (wild-type ribosome), % (test concentration not listed); actives 1.6% (n = 350,000);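 active = significant combined selectivity score with lowered wild-type GFP, culture density cut under 30%, mutant RFP and density less affected; inactive = any of these conditions unmet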
# PGC1a acetyl inh: inhibitors of PGC1a acetylation signal, primary screen, cell-based, U2OS, AlphaScreen, inhibitor mode | AID 651687, 2012 | AlphaScreen anti-acetyl-lysine; with virally co-expressed GCN5 acetyltransferase | inhibition, % at 15.6 µM | actives 0.17% (n = 350,000);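 active = every replicate shows inhibition of at least 40%; inconclusive = mean inhibition at least 40% but some replicate below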;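 also: 0% = neutral control wells and 100% = positive control wells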
# SIRT5 block: SIRT5 desuccinylase inhibitors, primary screen, biochemical, fluorescence imaging, single point, set 5; NAD-dependent protein deacylase sirtuin-5, mitochondrial (Homo sapiens), Q9NXA8; Purified SirT5, succinyl-peptide AMC, trypsin-coupled fluorescence; AID 652115, 2013; actives 1.1% (n = 330,000); inhibition, % at 15 µM; in the data active = inhibition above about 15%; inconclusive = no clear call, values can overlap the other calls
# Target sequence (Q9NXA8 whole entry, looked up): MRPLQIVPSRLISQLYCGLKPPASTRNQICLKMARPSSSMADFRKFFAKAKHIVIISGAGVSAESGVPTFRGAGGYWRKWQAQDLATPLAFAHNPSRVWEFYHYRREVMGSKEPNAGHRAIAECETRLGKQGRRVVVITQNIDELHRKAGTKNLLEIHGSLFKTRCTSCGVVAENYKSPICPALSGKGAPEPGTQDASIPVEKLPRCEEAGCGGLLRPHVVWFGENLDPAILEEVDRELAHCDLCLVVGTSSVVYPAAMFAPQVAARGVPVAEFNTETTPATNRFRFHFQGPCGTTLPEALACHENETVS
# AID977621: growth inhibition of wild-type GFP E. coli, dose response, H69 mutant RFP, cherry-pick; shares compounds with rRNA inh HTS; 1,900 tested, under 10 active; E. coli wild-type GFP strain growth, fluorescence, 24 h; activity change, negative = inhibition at 50 µM;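 active = Wild-type ribosome reporter drop at least double the humanized mutant ribosome reporter drop, growth loss under a set limit; inconclusive = no clear call, values can overlap the other calls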;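 also: wild-type GFP and H69 mutant RFP strains grown together 50/50 in each well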
# AID977628: E. coli growth inhibition, wild-type GFP versus h24 humanized RFP strain, dose response, h24 mutant RFP vs wild-type GFP, cherry-pick | shares compounds with rRNA inh HTS | E. coli WT GFP strain growth, fluorescence, 24 h | activity change, negative = inhibition at 50 µM | 1,900 tested, under 10 active | AID 977628, 2014;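 active = compound lowering the normal-ribosome reporter at least twice as much as the humanized-ribosome reporter, growth loss under a set limit; inconclusive = no clear call, values can overlap the other calls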;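 also: wild-type GFP and h24 humanized RFP strains co-cultured 1 to 1 per well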
# Numbers without * were called inactive; ? = inconclusive; · = no result given; ! = not active in a repeat. An excerpt weighted towards active compounds, which were near 3.4% of everything screened.
SMILES,EWS-Fli block,LGR2 inh,PAX8 inh HTS,rRNA inh HTS,PGC1a acetyl inh,SIRT5 block,AID977621,AID977628
CN1c2ccc(C#Cc3cccnc3)cc2[C@@H]2[C@@H](CCN2C(=O)c2cccc(F)c2)[C@H]1CO,15,-18,-6,-38*,-32,·,2.6,·
COc1ccccc1NC(=O)N1CCCCN2[C@@H](CO)[C@H](c3ccc(C#Cc4ccccc4)cc3)[C@@H]2C1,·,18,-5,-30*,-10,1,3.1,·
C[C@@H]1CCCCO[C@@H](CN(C)C(=O)CCCN(C)C)[C@H](C)CN([C@H](C)CO)C(=O)c2cc(NC(=O)Nc3ccccc3)ccc2O1,-8,-13,11,0,6,-8,·,·
CC(=O)N1[C@@H]2CN(CC(F)(F)F)C[C@H]1C2c1ccc(Br)cc1 (some centres undefined),·,·,·,-8,·,·,·,·
Cc1cc(C)nc(SCCC(=O)Nc2ccccc2Cl)n1,3,3,0,-18*,2,-2,·,-15
Cc1ccc(NC(=O)COC(=O)CCC(=O)c2cccs2)c(C)c1,1,-15,-5,3,1,-3,·,·
COc1ccc(-n2ccnc2SCC(=O)NCc2ccccc2)c(OC)c1,7,-2,3,-25*,-4,-1,5.4,·
C[C@@H]1CCCCO[C@H](CN(C)Cc2ccc3c(c2)OCO3)[C@H](C)CN([C@H](C)CO)C(=O)c2cc(NC(=O)Nc3ccccc3)ccc2O1,2,-31,20,-3,-21,2,·,·
CN(C)C(=O)C[C@@H]1C[C@@H]2c3cc(NC(=O)Nc4ccccc4)ccc3O[C@@H]2[C@@H](CO)O1,-2,-1,8,-1,-5,·,·,·
Cc1ccc(-c2csc3ncnc(SCC(=O)O)c23)cc1,-3,10,-2,-1,9,2,·,·
Oc1ccccc1Oc1ncc(Br)c(Cl)n1,26,2,22,-25*,-5,-23,·,3.7
CCC(=O)N(C[C@H]1[C@H](c2ccccc2)[C@@H](CO)N1S(C)(=O)=O)C(C)C,·,·,·,3,·,·,·,·
NNC(=O)C(=O)Nc1ccc(Cl)c(Cl)c1,-2,6,-6,-1,-8,-3,·,·
O=C(NCCc1ccccn1)c1cccc(S(=O)(=O)N2CCc3ccccc32)c1,-15,5,10,-18*,2,0,·,?
Cc1ccc(NC(=O)c2cccs2)cc1[N+](=O)[O-],-44,-38,-33,-28*,2,0,-1.9,·
Cc1cccc(C)c1-n1nnnc1-c1nc2cc(Br)ccc2[nH]c1=O,11,6,-8,4,·,0,·,·
COc1ccc(CNC(=O)c2nc(S(=O)(=O)Cc3ccccc3)ncc2Cl)cc1,·,-1,36,-16*,-3,21*,-2.7,-4.8
CCn1c(SCC(=O)Nc2ccc(NC(C)=O)cc2)nnc1C1CC1,·,·,0,·,8,·,·,·
C[C@@H]1CN([C@@H](C)CO)C(=O)c2cc(Br)cnc2O[C@@H]1CN(C)C(=O)C1CCC1,-19,0,·,0,10,·,·,·
C[C@H](CO)N1C[C@H](C)[C@H](CN(C)Cc2ccccc2)OCc2ccccc2-c2c(n(C)c3ccccc23)C1=O,·,1,-5,-9,-14,-1,·,·
O=C1OC[C@@H]2CCCN2C(=O)[C@@H](CC(=O)N(CCO)Cc2ccccc2)C/C=C\C[C@H]1Cc1ccc(F)cc1,6,1,14,-21*,3,1,0.08,-6.7
CCOC(=O)Cc1csc(SCC(=O)Nc2cc(C)ccc2OC)n1,5,7,3,-24*,·,0,·,?
C=CCNc1ccc2c(c1)OC[C@H](CC(C)C)NS2(=O)=O,-2,-11,-7,-23*,·,5,?,·
CC1(C)CC2CC(C)(CN2c2ncnc3ccccc23)C1 (centres undefined),13,8,·,-27*,-3,-3,-0.47,?
Cc1ccc(-c2cnc3c(c2)C(=O)N([C@H](C)CO)C[C@H](C)[C@H](CN(C)C(=O)Cc2ccccc2)O3)cc1,-11,-6,·,-4,-13,2,·,·
SMILES,EWS-Fli block,LGR2 inh,PAX8 inh HTS,rRNA inh HTS,PGC1a acetyl inh,SIRT5 block,AID977621,AID977628
COc1cccc(C(=O)Nc2ccc3c(c2)C(=O)N(C)[C@H]2CC[C@H](CC(=O)NCC4CC4)O[C@H]2CO3)c1,-2,1,-9,-1,-10,-5,·,·
Cc1ccc(S(=O)(=O)n2cc(-c3ccccc3)c(N)n2)cc1,·,7,·,·,2,·,·,·
CCCCNc1ccc2c(c1)OC[C@@H](C)NS2(=O)=O,-7,13,-10,7,·,-2,·,·
O=C(COC(=O)C1CC1)Nc1nc(-c2ccc(F)c(F)c2)cs1,-34,-27,·,-24*,-4,-3,-6.5,·
COCC(=O)Nc1ccc2c(c1)OC[C@@H](C)N(CCC(F)(F)F)C[C@@H](C)[C@H](OC)CN(C)C2=O,0,20,-1,2,3,-1,·,·
COc1ccc(NC(=O)Nc2cccc3c2O[C@H](CN(C)Cc2ccc(Oc4ccccc4)cc2)[C@@H](C)CN([C@H](C)CO)C3=O)cc1,-4,5,44,-3,-18,?,·,·
O=C(Nc1cccc(O)c1)c1cccc(S(=O)(=O)Nc2cccc(O)c2)c1,-3,-6,38,-16*,-2,-2,-4.3,-3.2
Cc1onc(-c2ccccc2Cl)c1C(=O)N1CCN(Cc2ccc3c(c2)OCO3)CC1,-1,16,1,-20*,5,-1,7.1,-9.4
Cc1ccc(CSCC(=O)Nc2ccccc2F)cc1,-9,5,-8,-23*,9,-4,-4.5,?
C[C@H]1CN([C@@H](C)CO)C(=O)CCCn2nncc2CO[C@@H]1CN(C)Cc1ccccc1C(F)(F)F,3,6,6,-18*!,-11,0,-1.5,?
COc1ccc(N(C)S(=O)(=O)c2cccc(C(=O)NC3CCCCC3C)c2)cc1 (centres undefined),3,-8,10,-27*,-14,3,-6.9,·
CCC(CO)Oc1cc(NC(=O)c2ccc(F)cc2)c2ncn(C(C)C)c2c1 (centres undefined),-7,-2,-20,7,4,·,·,·
CCOC(=O)c1sc(NC(=O)CN2CCN(c3ccccc3)CC2)nc1C,-3,-2,4,-20*,·,-4,·,-19
